Records with an inconclusive call do not appear. Unmarked numbers belong to inactive results. Activity calls are given as the source filed them. Unless noted, calls come from the whole dose curve; as a rule, active = well fitted cell-killing curve with a large enough effect in the repeat runs (not every such curve was filed as active); inconclusive = weak or mixed curves, or effect the other way; inactive = no such curve, though single readings can be large or run the other way.
% is set by controls: 0 for no effect and ±100 for the full control effect; potency is the fitted concentration of half-maximal effect.

The target of the first test is Nuclear receptor subfamily 1 group I member 3 (Homo sapiens) (UniProt Q14994). As to the kind of experiment: qHTS assay to identify small molecule agonists of the constitutive androstane receptor (CAR) signaling pathway (AID 1224839; active = well fitted activation curve with a large enough effect in the repeat runs; note: nearly all actives have a fitted effect of over 15% in size;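 for activation: HepG2 cells stably carrying human CAR and a CYP2B6 luciferase reporter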). The settings on record: HepG2 hCAR CYP2B6-luciferase, agonist mode, 24 h; series mostly up to 92.4 µM; activation: at the top concentration. The method, boiled down: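 Double-stable HepG2 cells (hCAR, CYP2B6-2.2kb) seeded 4 h before compound addition. Exposure 24 h with 0.75 uM PK11195 final. Luciferase detected by ONE-Glo.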
Nuclear receptor subfamily 1 group I member 3 (Homo sapiens), sequence (Q14994 whole entry, looked up): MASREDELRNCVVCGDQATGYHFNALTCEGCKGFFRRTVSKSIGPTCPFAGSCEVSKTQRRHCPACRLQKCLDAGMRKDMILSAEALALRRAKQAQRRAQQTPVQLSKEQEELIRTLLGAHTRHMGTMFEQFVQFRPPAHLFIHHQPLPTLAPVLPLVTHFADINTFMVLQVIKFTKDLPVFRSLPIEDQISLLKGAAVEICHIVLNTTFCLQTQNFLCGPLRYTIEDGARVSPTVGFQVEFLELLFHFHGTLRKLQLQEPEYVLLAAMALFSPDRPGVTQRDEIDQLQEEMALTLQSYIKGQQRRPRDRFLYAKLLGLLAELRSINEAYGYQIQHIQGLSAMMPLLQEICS
A general note: Quantitative high-throughput screening tests each substance at several concentrations.
With `C=C(C)C(=O)OCCOCCOC(=O)C(=C)C`, the “activation” value is -2.01%. On to `CC(C)(c1ccccc1)c1ccccc1`, for which the Potency was 45.1 µM (active).

Take `c1ccc(C[n+]2cccc3ccccc32)cc1`: the “activation” value is 1.95%. Turning to `CC1(C)[C@@H](OC(=O)CCC(=O)O)CC[C@]2(C)[C@H]3C(=O)C=C4[C@@H]5C[C@@](C)(C(=O)O)CC[C@]5(C)CC[C@@]4(C)[C@]3(C)CC[C@@H]12`, the “activation” value was -0.109% [at 42.5 µM]. The same measure, in the same setting: in the case of `CC(=O)Oc1ccc([N+](=O)[O-])cc1CCl` it was 0.0834%; in that of `CCCCCCCCCCCCCCN(CCO)CCO`, -22.4%; in that of `O=c1[nH]ncc2ccccc12`, -0.404%.

`O=C(CCCN1CC=C(n2c(=O)[nH]c3ccccc32)CC1)c1ccc(F)cc1`: the “activation” value was -1.29% [at 42.5 µM]. The same measure, in the same setting: under `C=C/C(C)=C/C/C=C(\C)CCC=C(C)C` stands 6.83%; under `CCCCCCCCN`, -0.69%; under `CC1CC(C)C(=O)C1=O` (stereo not given), -2.23%. The same measure, in the same setting: under `COC(=O)CCS` stands 2.95%; under `Cc1ccc2c(Br)cc(Br)c(O)c2n1`, 0.677% [at 42.5 µM]; under `CCCCCCC(C)(C)C(=O)O`, 1.48%.

With `O=C1CCCCCCCCCCOCCCCO1`, the “activation” value was 7.87%.

For `Cc1[nH]cnc1CN1CCc2c(c3ccccc3n2C)C1=O`, the “activation” value is 0.454% [at 42.5 µM]. Turning to `CCCCCCCC/C=C\CCCCCCCCCCCC(=O)O`, the “activation” value was -1.31%.

Take `Oc1cc2c(cc1O)[C@H]1c3ccc(O)c(O)c3OC[C@@]1(O)C2`: the “activation” value was -11.6%. For `Brc1cc(Br)c(Oc2cc(Br)c(Br)cc2Br)cc1Br`, the “activation” value is 2.15% [at 42.5 µM]. On the same count and under the same terms, in the case of `CCN(CC)CCNC(=O)COc1ccc(OC)cc1` it was -0.798% [at 42.5 µM]. For `CC(C)=CCC1C(=O)N(c2ccccc2)N(c2ccccc2)C1=O`, the “activation” value is 0.0919% [at 42.5 µM]. The same measure, in the same setting: in the case of `CC(=O)OCC[N+](C)(C)C` it was 1.35% [at 42.5 µM].

For the compound `NCCNCCO`, the “activation” value is 0.258%.

Test system in the next test: not listed separately
Description: qHTS assay to identify small molecule antagonists of the estrogen related receptor signaling pathway with the pleiotropic PPARgamma coactivator (PGC) from Tox21 10K library - cell viability counter screen (AID 1224840). Note: nearly all actives have a fitted effect of over 40% in size. As to conditions: PGC/ERR reporter cells viability, CellTiter-Fluor, 17.5 h; series mostly up to 92.4 µM; viability change, negative = cytotoxic: at the top concentration. The method, boiled down: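 Following seeding of 2,000 PGC/ERR cells/well and 6 hours' incubation, test compounds were delivered in DMSO. The plates then sat 17.5 hours at 37 C before a fluorogenic live-cell protease reagent (CellTiter-Fluor) was read after 30 min.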
As for `Cc1ccc(Cl)c(Nc2ccccc2C(=O)O)c1Cl`, the “viability change, negative = cytotoxic” value is -0.729% [at 42.5 µM].

As for `C=C(C)C(=O)OCCOCCOC(=O)C(=C)C`, the “viability change, negative = cytotoxic” value was 0.0797%. For `CC(C)(c1ccccc1)c1ccccc1`, the “viability change, negative = cytotoxic” value was -0.791%. For `c1ccc(C[n+]2cccc3ccccc32)cc1`, the “viability change, negative = cytotoxic” value was -6.19%. As for `CCC1CO1` (stereo not given), the “viability change, negative = cytotoxic” value was 2.11%. The same measure, in the same setting: in the case of `Cc1cscn1` it was 0.613%; in that of `CC1(C)S[C@@H]2[C@H](NC(=O)C(c3ccccc3)S(=O)(=O)O)C(=O)N2[C@H]1C(=O)O` (stereo not given in full), 1.23% [at 42.5 µM].

For the compound `CC1(C)[C@@H](OC(=O)CCC(=O)O)CC[C@]2(C)[C@H]3C(=O)C=C4[C@@H]5C[C@@](C)(C(=O)O)CC[C@]5(C)CC[C@@]4(C)[C@]3(C)CC[C@@H]12`, the “viability change, negative = cytotoxic” value was -4.35% [at 42.5 µM]. In the case of `CC(=O)Oc1ccc([N+](=O)[O-])cc1CCl`, the Potency was 30.6 µM (active).

For the compound `CCCCCCCCCCCCCCN(CCO)CCO`, the Potency is 54.5 µM (active).

For the compound `O=C(/C=C/c1ccc(O)c(O)c1)O[C@@H]1C[C@@](OC(=O)/C=C/c2ccc(O)c(O)c2)(C(=O)O)C[C@@H](O)[C@@H]1O`, the “viability change, negative = cytotoxic” value was -2.15% [at 42.5 µM]. On the same count and under the same terms, under `O[C@@H]1CO[C@H]2[C@@H]1OC[C@@H]2O` stands 3.76% [at 42.5 µM]; under `O=c1[nH]ncc2ccccc12`, 0.504%; under `O=C(CCCN1CC=C(n2c(=O)[nH]c3ccccc32)CC1)c1ccc(F)cc1`, -26.1% [at 42.5 µM]. On the same count and under the same terms, under `C=C/C(C)=C/C/C=C(\C)CCC=C(C)C` stands 1.55%.

Turning to `CCOC(=O)c1ccc(C#Cc2ccc3c(c2)C(C)(C)CCS3)nc1`, the “viability change, negative = cytotoxic” value is 0.348% [at 42.5 µM]. In the case of `CCCCCCCCN`, the “viability change, negative = cytotoxic” value is 1.6%. The same measure, in the same setting: in the case of `CC1CC(C)C(=O)C1=O` (stereo not given) it was 8.57%; in that of `COC(=O)CCS`, -7.25%; in that of `CCC(OCCCOC)OC(C)=O` (stereo not given), -0.61%.

With `CO[C@]1(NC(=O)CSC(F)F)C(=O)N2C(C(=O)O)=C(CSc3nnnn3CCO)CO[C@H]21`, the “viability change, negative = cytotoxic” value is -16% [at 42.5 µM]. Consider `CCCCCCC(C)(C)C(=O)O`, for which the “viability change, negative = cytotoxic” value was 4.68%. Regarding `O=C1CCCCCCCCCCOCCCCO1`, the “viability change, negative = cytotoxic” value was -13.9%. Still for that read-out and setting: in the case of `CCn1cc(C(=O)O)c(=O)c2cc(F)c(N3CCNCC3)cc21` it was -3.17% [at 42.5 µM]; in that of `CCOc1ccccc1O[C@H](c1ccccc1)[C@H]1CNCCO1`, 2.52% [at 42.5 µM]. The same measure, in the same setting: under `Cc1[nH]cnc1CN1CCc2c(c3ccccc3n2C)C1=O` stands -2.69% [at 42.5 µM]. On the same count and under the same terms, in the case of `CCCCCCCC/C=C\CCCCCCCCCCCC(=O)O` it was 1.77%. On to `Oc1cc2c(cc1O)[C@H]1c3ccc(O)c(O)c3OC[C@@]1(O)C2`, for which the Potency is 27.6 µM (active). As for `O=C(OC(=O)c1ccccc1)c1ccccc1`, the “viability change, negative = cytotoxic” value was 8.02%. Same read-out and setting: in the case of `Brc1cc(Br)c(Oc2cc(Br)c(Br)cc2Br)cc1Br` it was 1.12% [at 42.5 µM].

Regarding `CCN(CC)CCNC(=O)COc1ccc(OC)cc1`, the “viability change, negative = cytotoxic” value is 2.48% [at 42.5 µM].

Take `NNC(=O)CP(=O)(c1ccccc1)c1ccccc1`: the “viability change, negative = cytotoxic” value was 0.608% [at 42.5 µM].

`C=C(C)CCCC(C)CCO` (stereo not given): the “viability change, negative = cytotoxic” value is -11.1%. Still for that read-out and setting: in the case of `O=C(O)CCC(=O)C(=O)O` it was 0.0069%. In the case of `Nc1ccc(N=Nc2ccccc2)c(N)c1`, the Potency was 26.7 µM (active).

On to `CC(C)=CCC1C(=O)N(c2ccccc2)N(c2ccccc2)C1=O`, for which the “viability change, negative = cytotoxic” value was 0.566% [at 42.5 µM]. As to `COC(=O)CS`, the “viability change, negative = cytotoxic” value was 2.5%. The same measure, in the same setting: under `CC(=O)OCC[N+](C)(C)C` stands 10.6% [at 42.5 µM]; under `NCCNCCO`, 4.95%.

Test system in another test: not listed separately
Description: qHTS assay to identify small molecule antagonists of the estrogen related receptor signaling pathway with the pleiotropic PPARgamma coactivator (PGC) from Tox21 10K library (AID 1224841; call rule not given here; note: actives are mostly falling curves and most rising ones were filed inactive; nearly all actives have a fitted effect of over 50% in size). The settings on record: PGC/ERR reporter cell line, ONE-Glo luciferase, 18 h; series mostly up to 92.4 µM; activity, negative = inhibition: at the top concentration. The method, boiled down: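 qHTS antagonist format: PGC/ERR cells, 2k/well, compound in DMSO by pin transfer after 6 h attachment, 18 h treatment at 37 C, One-Glo luminescence read at 30 min.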
With `C=C(C)C(=O)OCCOCCOC(=O)C(=C)C`, the “activity, negative = inhibition” value is 5.06%. With `c1ccc(C[n+]2cccc3ccccc32)cc1`, the Potency was 24.3 µM (active). For `CC1(C)[C@@H](OC(=O)CCC(=O)O)CC[C@]2(C)[C@H]3C(=O)C=C4[C@@H]5C[C@@](C)(C(=O)O)CC[C@]5(C)CC[C@@]4(C)[C@]3(C)CC[C@@H]12`, the “activity, negative = inhibition” value was 3.3% [at 42.5 µM].

Take `CC(=O)Oc1ccc([N+](=O)[O-])cc1CCl`: the “activity, negative = inhibition” value is -13.9%. Still for that read-out and setting: in the case of `C=C/C(C)=C/C/C=C(\C)CCC=C(C)C` it was -24%. Consider `CCCCCCC(C)(C)C(=O)O`, for which the “activity, negative = inhibition” value is -23.1%. For `Oc1cc2c(cc1O)[C@H]1c3ccc(O)c(O)c3OC[C@@]1(O)C2`, the Potency is 34.8 µM (active). As for `NCCNCCO`, the “activity, negative = inhibition” value was -2.47%.

(Values after PubChem BioAssay (Tox21).)
